ALOX12 inhib: 12-hLO (ALOX12) enzyme inhibition; P18054; purified 12-hLO, xylenol orange hydroperoxide absorbance; Potency, µM (doses to about 57.1 µM), without a hit: at the top dose activity change, negative = inhibition, most hits filed as inhibitors; 150,000 tested, 0.12% active; further: potency means the concentration at half of the fitted maximal effect; nearly all actives have a fitted effect of over 55% in size
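Lipoxygenase turnover measured by absorbance at 573 and 405 nm after Fe-XO development. Human 12hLO 150 nM, arachidonate 40 uM, pH 7.0 Hepes buffer with detergent; 15 min compound preincubation, 30 min reaction.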
15-hLO-2 inh: 15-hLO-2 (ALOX15B) enzyme inhibition; O15296; purified 15hLO-2, xylenol orange hydroperoxide absorbance; Potency, µM (highest dose often 57.1 µM), for inactives: at the highest dose activity change, negative = inhibition, hits mostly inhibitors; 110,000 tested, 0.56% active; further: potency means the concentration at half of the fitted maximal effect; nearly all actives have a fitted effect of over 60% in size
Target sequence (O15296 whole entry, looked up): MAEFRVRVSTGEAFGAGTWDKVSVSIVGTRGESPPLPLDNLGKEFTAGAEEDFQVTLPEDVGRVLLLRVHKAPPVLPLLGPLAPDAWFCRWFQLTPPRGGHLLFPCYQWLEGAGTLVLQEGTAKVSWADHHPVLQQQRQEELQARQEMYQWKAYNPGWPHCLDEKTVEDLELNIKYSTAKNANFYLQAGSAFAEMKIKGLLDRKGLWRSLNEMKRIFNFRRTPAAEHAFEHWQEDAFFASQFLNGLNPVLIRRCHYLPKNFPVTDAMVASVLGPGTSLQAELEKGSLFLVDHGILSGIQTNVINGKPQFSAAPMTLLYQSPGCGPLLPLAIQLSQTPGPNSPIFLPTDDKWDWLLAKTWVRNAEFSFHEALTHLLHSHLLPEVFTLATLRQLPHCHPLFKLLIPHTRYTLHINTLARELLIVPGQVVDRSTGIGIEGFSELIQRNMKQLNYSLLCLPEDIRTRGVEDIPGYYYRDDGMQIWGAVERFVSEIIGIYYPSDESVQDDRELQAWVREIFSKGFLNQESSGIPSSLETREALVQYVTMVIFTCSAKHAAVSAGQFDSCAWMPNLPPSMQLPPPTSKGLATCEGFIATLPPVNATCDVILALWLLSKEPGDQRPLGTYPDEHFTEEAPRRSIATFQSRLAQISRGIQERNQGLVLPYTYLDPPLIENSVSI
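Purified human 15hLO-2 (50 nM) preincubated 15 min with compound, then 45 uM arachidonic acid for 90 min at RT in 25 mM Hepes pH 7.5, 0.01% Triton X-100. Hydroperoxide detected by Fe-xylenol orange; 573/405 nm absorbance ratio.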
PNC inhibitor: inhibitors of perinucleolar compartment assembly; PC3M PTB-GFP, PNC prevalence imaging, 16 h; hits give low values; activity change (PNC), negative = inhibition, % at 10 µM; 140,000 tested, 3.1% active;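 active means readout at or below -70, meaning at least 70% loss of cells showing the perinucleolar compartment, a nuclear body marking cancer cells; inconclusive means readout between -30 and a set limit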;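 further: plate controls were DMSO wells for no effect and camptothecin positive control wells for full effect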
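PC3M cells stably expressing PTB-GFP, 750–1000 cells/well, treated 16 h at 37 °C with compound (23 nl of library stock), in duplicate. After paraformaldehyde fixation and Hoechst stain, imaged at 20x; PNC prevalence scored by image analysis.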
Active calls of the source: *; ? = inconclusive; / = no result given; [ ] = remark or other dose. The list is not random: actives were taken first. Their share in the collection is about 3.2%. Unless noted, the call rests on the fitted dose curve; in most records, active means well fitted curve in the direction sought with a large enough effect; inconclusive means small, poorly fitted or top-dose-only effect, or another doubt; inactive means no such curve, though single readings can be large; an effect the other way counts as inactive or inconclusive. Unless noted, on the % scale 0 is the no-effect control and ±100 the full control effect.

SMILES | ALOX12 inhib | 15-hLO-2 inh | PNC inhibitor
COc1ccc(O[C@H]2C=C[C@@H](c3ccccc3)O[C@@H]2COC(=O)CC/C(C)=N/OC[C@@H](O)[C@H]2O[C@@H]3OC(C)(C)O[C@@H]3[C@H]2O)cc1 | 0.3% | / | 33.2
CCN(CCO)C[C@H]1CCC[C@H]2CCCC[C@@H]21 | 2.0%[11.4 µM] | 2.4%[11.4 µM] | /
O=c1c2ccccc2nc(/C=C/c2ccc([N+](=O)[O-])o2)n1CCCO | -2.9% | -21.5% | -88.6*
CN(C)CCCCl | 0.5% | 6.3% | /
CC(=O)N1CCC2(CCCN(c3ccccc3)C2)CC1 | 1.0% | -7.3% | /
Cc1ccccc1NC(=O)c1ccc(CN(c2ccccc2)S(=O)(=O)c2ccccc2)cc1 | 0.2% | / | -134.0*
O=C(NCc1ccco1)c1cccc(S(=O)(=O)N2CCCCC2)c1 | -0.6% | / | -100.0*
Cc1noc(C)c1S(=O)(=O)N1CCc2nc(-c3ccccc3)c3c(c2C1)CO[C@@H](C)C3 | 5.0%[11.4 µM] | / | /
CCCCc1nc2c(c3c1C[C@H](C)OC3)CN(C(=O)C1CC1)CC2 | 0.8%[11.4 µM] | / | /
CC1CC[C@@]2(OC1)OC1CC3C4CC=C5CC(O)CC[C@@]5(C)C4CC[C@]3(C)C1C2C (stereo partly specified) | -0.3% | 3.2% | /
O=C(NCCO)c1ccc(Cc2nc3ccccc3[nH]2)cc1 | -0.5% | / | /
O=C(CSc1nnc(-c2cccs2)o1)Nc1cccc(S(=O)(=O)N2CCCCC2)c1 | -2.5% | / | -8.4
O=C(NCCC1=CCCCC1)C(=O)c1c[nH]c2ccccc12 | -2.9% | / | -22.1
CCc1ccc(CCC(=O)Nc2ncc(Cc3ccccc3Cl)s2)o1 | -7.1% | / | -91.0*
Cc1ccnc(NC(=S)NC(=O)c2ccco2)c1 | 3.8% | -4.2% | 40.4
COc1cccc2c1[C@@H]1CN(CCCCn3c(=O)[nH]c4c(sc5ncc(-c6ccccc6)nc54)c3=O)C[C@H]1CO2 | 9.3% | 45.2% | /
C(=Nc1ccc(Nc2ccccc2)cc1)c1ccc2ccccc2c1 | ? | / | -82.5*
CCOc1cnn(-c2cc(Oc3ccc(C)cc3)ncn2)c(=O)c1Cl | -5.1% | 4.0% | -15.8
CC(C)C1Cc2c(sc3[nH]c(=S)n(Cc4ccccc4)c(=O)c23)CO1 (stereo unspecified) | -4.0% | -12.2% | ?
CCCCN1C(=O)CC(C(=O)O)C1c1ccc(OC)cc1 (stereo unspecified) | 3.3% | 1.6% | 5.1
N#Cc1ccc(CN2CC3(CCN(C(=O)c4ccncc4)CC3)C2)cc1 | 2.7% | 3.0% | /
CC1CCN(c2ccc(N3C(=O)C4CCCCC4C3=O)cc2[N+](=O)[O-])CC1 (stereo unspecified) | 2.2% | / | 64.4
CCC1CSC(Nc2ccc(C(=O)/C=C/c3ccc(OC)c(OC)c3)cc2)=N1 (stereo unspecified) | -6.2% | / | 52.4
COCCNc1nc(C(C)(C)C)nc2c1nnn2Cc1ccccc1Cl | -3.9% | 2.5% | -102.1*
N/C(CN1CCCC1=O)=N\OC(=O)c1ccccc1Cl | 2.1% | -0.8% | -87.1*
SMILES | ALOX12 inhib | 15-hLO-2 inh | PNC inhibitor
CCCc1noc2c1/C(=N\O)CC(CC(C)SCC)C2 (stereo unspecified) | -23.4% | -13.7% | ?
Cc1cc(C)nc(N/N=C/c2ccccc2)n1 | 1.7% | -7.4% | 14.0
COC(=O)c1c(NC(=O)COC(=O)CNC(=O)C2CCCCC2)sc(C)c1C | -1.3% | / | 75.7
Cc1ccccc1Nc1nc2ccccc2s1 | -5.8% | / | 13.6
O=C(Cc1coc2ccc3ccccc3c12)NCc1ccccc1 | 5.2% | -4.5% | -8.4
COc1ccc(-n2c(=O)c(-c3cccs3)nc3cncnc32)cc1 | / | -4.4% | /
COc1ccc(-c2nc(NC(=O)c3n[nH]c(=O)c4ccccc34)sc2C)cc1 | -0.4% | / | -114.1*
Cc1[nH]c(=O)[nH]c(=O)c1S(=O)(=O)N1CCCC1 | 4.0% | 1.8% | 84.8
CSCCOC(=O)c1[nH]c2c(c1C)C(=O)CC(c1ccco1)C2 (stereo unspecified) | -2.2% | -11.1% | -90.3*
CCOC(=O)c1c(NC(=O)C2c3ccccc3Oc3ccccc32)sc(C(N)=O)c1C | -10.5% | 2.2% | ?
N[C@@H]1CCN(O)C1=O | -0.4% | 32.2% | /
CCOCCCNS(=O)(=O)c1ccc2c(c1)CCN2C(=O)CC | 0.1% | -9.2% | -109.7*
Cc1ccc(C(=O)N/C(=C\c2ccc(F)cc2)C(=O)NCc2ccncc2)cc1 | -1.9% | / | -119.3*
CCOC(=O)c1cc(-c2ccc(/C=C3/C(=O)NC(=O)C(C#N)=C3C)o2)ccc1Cl | -20.0% | 25.1µM* | -12.9
Cc1nn(-c2ccccc2)c(C)c1NC(=O)Cc1cccs1 | 0.0% | / | 39.4
CN(C)CCNS(=O)(=O)c1ccc(Cl)cc1 | -0.8% | / | -100.0*
Cc1ccc(NC2=C/C(=N\S(=O)(=O)c3cccs3)c3ccccc3C2=O)c(C)c1 | -3.9% | / | -22.4
C=CCSC(=S)NC1CCS(=O)(=O)C1 (stereo unspecified) | 3.4% | / | 21.2
CCC(CC)NC(=O)CON=C1c2ccccc2-c2ccccc21 | 0.3% | / | -81.2*
Cn1c(=S)[nH]c2[nH]c(=O)cnc2c1=O | 2.8% | / | -27.2
Cc1ccccc1OCC1CO1 (stereo unspecified) | 3.7% | -12.4% | /
CCCCOC(=O)c1[nH]c2c(c1C)C(=O)CC(c1cc(OC)c(OC)c(OC)c1)C2 (stereo unspecified) | -4.2% | -4.6% | -6.9
CC(C)(C)OC(=O)N1CCC[C@H]1c1nnc(SCc2ccccc2Cl)o1 | 1.5% | -2.3% | -113.7*
O=C(Cc1ccccc1)NC1CCN(S(=O)(=O)c2ccc(C(=O)O)cc2)CC1 | -1.2% | / | 93.9
COc1ccc(-c2nc(C(N)=O)c3[nH]c(=O)n(-c4cccc(Cl)c4)c3n2)cc1OC | -1.9% | 3.7%[2.29 µM] | -14.8
SMILES | ALOX12 inhib | 15-hLO-2 inh | PNC inhibitor
O=C(COC(=O)C1CCN(S(=O)(=O)c2ccc3c(c2)OCCO3)CC1)Nc1ccc(C(F)(F)F)cc1 | -1.2% | / | -13.5
Cn1c(=O)[nH]c(=O)c2c1nc(CN1CCN(c3ccc(F)cc3)CC1)n2CCc1ccccc1 | 14.3% | / | -100.0*
COc1ccc(NC(=O)CNS(=O)(=O)c2ccc(Cl)cc2)cc1OC | 0.6% | / | -113.8*
CCOc1ccc(C(=O)CC(=O)C(=O)NCCc2ccc(OC)c(OC)c2)cc1 | -7.1% | / | -4.5
Cc1c(C(=O)O)[nH]c2c1C(=O)CC(c1ccccc1)C2 (stereo unspecified) | 1.9% | 6.7% | 25.0
COc1ccc(-n2c(-c3ccc(Br)cc3)c[n+]3c2CCc2ccccc2-3)cc1 | -3.3% | / | -134.0*
COC(=O)CN(c1ccccc1C)S(C)(=O)=O | -4.7% | -4.9% | -10.8
Cc1ccc(NC(=O)NCCN2C(=O)C3C4C=CC(C4)C3C2=O)cc1 (stereo unspecified) | 2.6% | 0.5% | -2.4
C[C@@H]1CC2C3CCC4=CC(=O)C=CC4(C)[C@@]3(F)[C@@H](O)CC2(C)[C@@]1(O)C(=O)CO (stereo partly specified) | 0.8%[0.00818 µM] | -3.8%[0.0915 µM] | /
CC(C)C(C)C | -3.3% | 9.7% | /
O=C(O)CSSCC(=O)O | -0.5%[11.4 µM] | 0.5%[11.4 µM] | /
CCOC(=O)C(C)Sc1nnc2n1C(C)(C)Cc1ccccc1-2 (stereo unspecified) | -6.6% | / | -100.0*
CN1CC=C2C(C#N)=C(N)C(C#N)(C#N)[C@H](c3ccoc3)[C@H]2C1 | -9.7% | 16.0% | -80.9*
COC(=O)N/N=C/c1cccc(OCCSc2ccc(Cl)cc2)c1 | -6.1% | / | -0.7
OCCNc1nc(Nc2ccccc2)nc2ccccc12 | -8.0% | / | -118.9*
O=C(Cn1cnc2cc([N+](=O)[O-])ccc2c1=O)NC(c1ccccc1)c1ccccc1 | -1.8% | / | 13.9
COc1ccc(NC(=O)C2CCCN(S(=O)(=O)c3cccc4nonc34)C2)cc1 (stereo unspecified) | 4.0% | -18.8% | -1.1
COC(C(=O)NC1CC1)c1ccccc1 (stereo unspecified) | 0.0% | / | -113.8*
O=C(COC(=O)C1CCN(S(=O)(=O)c2ccccc2)CC1)NC(=O)c1ccc(OC(F)F)cc1 | -10.1% | / | 4.5
CCc1cc(OCCOCCN(C)C)ccc1Cl | -3.3% | / | 74.3

Assay outcomes (PubChem BioAssay)
